Screening data: PubChem, National Center for Advancing Translational Sciences (NCATS)
Sampled rows, rich in hits. Any-hit rate of the full collection: about 2.5%.
Cruzain inh Det: inhibitors of Trypanosoma cruzi cruzain with detergent | purified cruzain, Z-FR-AMC fluorescence, 0.01% Triton | Potency, µM, for the others: max response, negative = inhibition, most hits filed as inhibitors | actives 0.43% (n = 200,000) | AID 1478;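 note: plate controls were neutral wells for no effect and buffer without enzyme for full effect; nearly all actives have a fitted effect of over 40% in size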
Target sequence (P25779 123-467 limits assumed): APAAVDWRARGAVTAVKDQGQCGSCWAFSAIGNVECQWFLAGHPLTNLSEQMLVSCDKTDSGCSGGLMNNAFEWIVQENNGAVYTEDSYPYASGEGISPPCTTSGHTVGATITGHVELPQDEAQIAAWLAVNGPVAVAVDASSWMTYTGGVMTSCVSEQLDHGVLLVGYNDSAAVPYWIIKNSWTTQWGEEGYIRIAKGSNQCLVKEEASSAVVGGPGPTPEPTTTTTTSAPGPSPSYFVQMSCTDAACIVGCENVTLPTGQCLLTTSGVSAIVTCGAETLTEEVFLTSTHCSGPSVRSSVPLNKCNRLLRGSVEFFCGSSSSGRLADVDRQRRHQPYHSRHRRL
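Read-out: AMC fluorescence (360 nm excitation, 450 nm emission), four reads over 2 min, first-to-third difference used. Conditions: cruzain 1.5 nM, Z-FR-AMC 2 uM, pH 5.5 acetate, 5 mM DTT, 0.01% Triton X-100.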
Cruzain inh noDet: cruzain (T. cruzi) inhibition without detergent | P25779 | purified cruzain, Z-FR-AMC fluorescence, no detergent | Potency, µM, for the others: max response, negative = inhibition, actives largely listed as inhibitors | actives 2.3% (n = 200,000) | AID 1476;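 note: plate controls were enzyme without inhibitor for no effect and buffer without enzyme for full effect; nearly all actives have a fitted effect of over 40% in size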
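Purified cruzain at 1.5 nM, pre-incubated 15 min with compound at room temperature in 100 mM sodium acetate pH 5.5, 5 mM DTT, 0.00005% Triton X-100. Reaction started with 2 uM Z-FR-AMC; AMC fluorescence increase over 60 s gives rate.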
* = called active by the depositor; ? = inconclusive. Calls come from the whole dose curve; as a rule, active = well fitted curve in the direction sought with a large enough effect; inconclusive = small, poorly fitted or top-dose-only effect, or another doubt; inactive = no such curve, though single readings can be large; an effect the other way counts as inactive or inconclusive. Potency is the fitted concentration of half-maximal effect.

SMILES	Cruzain inh Det	Cruzain inh noDet
COc1ccc(CNC(=O)c2ccc3c(c2)NC(=O)C(CS(=O)(=O)Cc2ccccc2Cl)N3)cc1 (configuration not stated)	-1%	5%
Oc1ccc2c(c1-c1c(O)c(Br)cc3c1CCCC3)CCCC2	0%	3%
C/C(=N/NC(=O)c1ccc(Cl)s1)c1ccc(NC(=O)COc2ccc(Cl)cc2)cc1	-5%	20µM*
Cc1sc(NC(=O)CN2CCOCC2)nc1-c1ccc2c(c1)CCN2S(=O)(=O)c1ccccc1	-4%	?
Cc1ccc(-n2nc3c(c2NC(=O)/C=C\c2ccc4c(c2)OCO4)CSC3)cc1	-4%	32µM*
Cc1ccc(-c2nn3c(=O)cc(CN4CCN(C(=O)/C=C/c5ccccc5)CC4)nc3s2)cc1	1%	3%
COc1ccc(NC(=O)CSc2ncc(-c3ccc(F)cc3)n2Cc2ccco2)cc1	-9%	25%
CCc1ccc(N2C(=O)CSC23C(=O)N(Cc2ccc(C)cc2)c2ccccc23)cc1 (configuration not stated)	-9%	-26%
COc1cc(OC)c(NC(=O)N2CCc3c([nH]c4ccccc34)C2c2ccccc2F)cc1Cl (configuration not stated)	-4%	16µM*
COC(=O)c1sc2cccc(F)c2c1S(=O)(=O)Nc1ccc(C)cc1Cl	-12%	-4%
COc1ccc(OC)c(C(=O)c2ccc(C(=O)Nc3cccc4ccccc34)cc2)c1	-4%	25µM*
COc1ccc(C(=O)N/N=C/c2ccc(OC)c(CN3CCN(c4ccc(F)cc4)CC3)c2)cc1	-10%	6%
CCOC(=O)c1c(-c2ccc(C)cc2)csc1NC1=NS(=O)(=O)c2ccccc21	-5%	7.9µM*
Cc1ccc(C)c(S(=O)(=O)ON2C(=O)c3ccccc3C2=O)c1	13µM*	10µM*
CCOC(=O)CC(SP(=O)(OC)OC)C(=O)OCC (configuration not stated)	7%	4%
CCc1ccccc1N1C(=O)N(Cc2ccccc2C)c2ccccc2S1(=O)=O	0%	-15%
COc1ccc(-c2csc(N3C(=O)C4C5c6ccccc6C(c6ccccc65)[C@@H]4C3=O)n2)cc1 (some centres not stated)	2%	10µM*
O=C(O)[C@H](C1NCCS1)N1C(=O)c2ccccc2C1=O (some centres not stated)	0%	8%
CN(C)S(=O)(=O)c1ccc(N2CCCC2)c(C(=O)Nc2nc(-c3ccc(F)c(F)c3)cs2)c1	-4%	-12%
CCc1ccc(N2CC(c3nc4ccccc4n3Cc3ccccc3C)CC2=O)cc1 (configuration not stated)	-6%	-5%
Cc1ccc(NC2=C/C(=N/S(=O)(=O)c3cccs3)c3ccccc3C2=O)cc1C	-1%	10µM*
CCOC(=O)C1=C(CS(=O)(=O)c2ccc(C)c(C)c2)NC(=O)NC1c1ccccc1OCC (configuration not stated)	-8%	7%
COc1ccc(-c2ccc3c(N)c(C(=O)NCc4ccc(C)cc4)sc3n2)cc1	13µM*	16µM*
O[C@@H]1[C@@H](OCc2ccccc2)OC[C@H](O)[C@@H]1O	7%	-6%
CC(C)CC(NC(=O)C1CCCN1C(=O)OC(C)(C)C)C(=O)NCC(N)=O (configuration not stated)	2%	-5%
SMILES	Cruzain inh Det	Cruzain inh noDet
Cc1ccc(C)c(N2CCN(C(=O)c3cnc4c(-c5ccccc5)c(C)nn4c3C)CC2)c1	-9%	?
COc1ccccc1NC(=O)C1=C(C)Nc2c(C(=O)Nc3cccc(C)c3)cnn2C1c1ccccc1C (configuration not stated)	-5%	?
Cc1cc(C(=O)CSc2nnc(N)s2)c(C)n1CCc1ccc(F)cc1	3%	16µM*
Cc1[nH]c2ccccc2c1-c1cc(-c2cc(-c3c(C)[nH]c4ccccc34)nc(N)n2)nc(N)n1	-9%	4%
Cc1cccc(CC(=O)N2CC(=O)Nc3ccc(Br)cc3C2c2ccc(F)cc2)c1 (configuration not stated)	-7%	?
CC(C)OCCCNc1ncnc2c1[nH]c1ccccc12	?	16µM*
CCN(CC)CCCNC(=O)c1ccc2c(c1)sc1nc(-c3ccc(C)cc3)cn12	-2%	12%
COc1cc(OC)c(NC(=O)c2ccc3nc(C(C)C)oc3c2)cc1Cl	-5%	?
CCOc1ccc(CNC(=O)c2ccc(-c3nc(CSc4ccc(C)cc4)c(C)o3)cc2)cc1	-1%	7%
Cc1ccc2nc(NC(=O)c3ccc(S(=O)(=O)N4CCC(C)CC4)cc3)sc2c1	3%	-11%
O=C(Nc1ncc(Cc2cccc(Cl)c2)s1)C1CCCO1 (configuration not stated)	-3%	-4%
COc1ccc(NC(=O)C(=O)NCCC2=CCCCC2)c(OC)c1	2%	3%
CCOc1ccc(/C=C2/SC(=S)N(n3c(C)ccc3C)C2=O)cc1	-6%	-41%
CCOC(=O)c1c(NC(=O)Cc2coc3cc(C)cc(C)c23)sc2c1CCC2	-1%	-25%
O=C(Nc1nnc(C2CCCCC2)s1)c1ccc(Br)s1	-2%	25µM*
COCCn1c(=O)c(C)nc2cnc(Nc3ccccc3)nc21	-5%	-1%
N#Cc1cc2c(=O)n3ccccc3nc2n(-c2nnc(SCc3ccccc3)s2)c1=O	1%	3%
CCc1ccccc1NC(=O)Cn1ccn(Cc2ccccc2)c(=O)c1=O	0%	10%
Cc1cccc(NC(=S)N(Cc2cccs2)Cc2cc3cc(C)cc(C)c3[nH]c2=O)c1	-3%	25µM*
CC(=O)Nc1ccc(NC(=O)C(C)OC(=O)CNC(=O)c2sc3ccccc3c2Cl)cc1 (configuration not stated)	11µM*	10µM*
COc1ccc(CN(C(=O)Nc2ccccc2)c2ccccn2)cc1OC	-6%	9%
COc1cc(Cl)c(NC(=O)c2cc3ccccn3n2)c(OC)c1	-7%	0%
N#Cc1ccc(-c2ccc(Cl)cc2)nc1SCC(=O)c1cccc(Cl)c1	2%	10µM*
FB(F)F	3%	-1%
CC(=O)OCC(=O)[C@@]1(O)[C@H](OC(C)=O)C[C@H]2[C@@H]3CCC4=CC(=O)C=C[C@]4(C)[C@@]3(F)[C@@H](O)C[C@@]21C	-2%	2%
SMILES	Cruzain inh Det	Cruzain inh noDet
O=C(Nc1cccc(Cl)c1)c1c(NC(=O)C(F)(F)F)sc2c1CCCC2	25µM*	?
COc1ccc(C(NC(=O)c2ccc(-c3ccccc3)cc2)c2ccccc2)cc1 (configuration not stated)	5%	7.9µM*
Cc1cccc(Oc2sc(C(=O)c3ccccc3)c(N)c2C#N)c1C	-6%	?
CC(=O)NCCc1nc2ccccc2n1Cc1ccc(C)cc1	1%	-1%
CCCC(=O)NC(NC(=S)Nc1ccc(N=Nc2ccccc2)cc1)C(Cl)(Cl)Cl (configuration not stated)	-4%	-29%
Cc1ccc(NC(=O)CCc2c(C)nc3nc(C)nn3c2C)c(Cl)c1	1%	8%
CC1CCN(CC(=O)Nc2sc3c(c2C#N)CCC3)CC1	-8%	9%
O=C(NCc1ccc2c(c1)CCN2C(=O)c1ccncc1)c1ccccc1F	0%	-4%
Cc1ccc(S(=O)(=O)N2CCCCC2)cc1NC(=O)COC(=O)CNC(=O)c1cc(Cl)cc([N+](=O)[O-])c1	10µM*	20µM*
